Vaccinia mCherry – qHTS for Stage-Specific Inhibitors of Vaccinia Orthopoxvirus: mCherry Reporter Primary qHTS; Vaccinia virus mCherry reporter infection, fluorescence; Potency, µM (doses to about 36.5 µM), inactives show top-dose activity change, negative = inhibition, hits mostly inhibitors; 310,000 tested, 0.63% active; calls by dose curve; tested in A549 cells; further: potency means the concentration at half of the fitted maximal effect; on the % scale 0 is the no-effect control and ±100 the full control effect; nearly all actives have a fitted effect of over 35% in size
VACV Venus inh – qHTS for Stage-Specific Inhibitors of Vaccinia Orthopoxvirus: Venus Reporter Primary qHTS. Vaccinia virus Venus reporter expression, fluorescence. AID 720580, 2013. Potency, µM (top dose mostly 36.5 µM), for the others: at the top dose activity change, negative = inhibition, hits mostly inhibitors. 330,000 tested, 0.46% active; calls by dose curve; tested in A549 cells; further: potency means the concentration at half of the fitted maximal effect; on the % scale 0 is the no-effect control and ±100 the full control effect; nearly all actives have a fitted effect of over 30% in size
Shiga inhibitor – A qHTS for Small Molecule Inhibitors of Shiga Toxin; Vero cells, Shiga toxin protein synthesis inhibition reporter; inhibition, % at 38.7 µM; 290,000 tested, 9.2% active; in the data active means inhibition mostly above about 28%, no sharp cut-off; inactive means mostly below about 43%; further: 0% is about no effect
Marburg entry inh – qHTS for inhibitors of binding or entry into cells for Marburg Virus; Marburg virus pseudotyped entry inhibition, cell reporter; AID 540276, 2011; 300,000 tested, 1.8% active; Potency, µM (doses to about 37.8 µM), inactives show top-dose activity change, negative = inhibition, actives largely listed as inhibitors; calls by dose curve; tested in HEK293 cells; further: potency means the concentration at half of the fitted maximal effect; on the % scale 0 is the no-effect control and ±100 the full control effect
Lassa entry inh – qHTS for Inhibitors of binding or entry into cells for Lassa Virus. Lassa virus pseudotype entry inhibition, cell reporter. Potency, µM (top dose mostly 37.9 µM), inactives show top-dose activity change, negative = inhibition, most hits filed as inhibitors. 300,000 tested, 1.2% active. AID 540256, 2011; calls by dose curve; tested in HEK293 cells; further: potency means the concentration at half of the fitted maximal effect; on the % scale 0 is the no-effect control and ±100 the full control effect; nearly all actives have a fitted effect of over 50% in size
CHX counter – Cycloheximide Counterscreen for Small Molecule Inhibitors of Shiga Toxin; cell reporter, cycloheximide protein synthesis inhibition counterscreen; max response, %; 300,000 tested, 12% active; AID 2314, 2010; in the data active means max response mostly above about 13%, no sharp cut-off; inactive means mostly below about 14%; further: read at 38.3 µM for the half of the compounds with a filed dose; 0% is about no effect
* hit, by the source's call; i = inactive; ? = inconclusive; . = not tested or not shown; [ ] = another dose, or the depositor's remark. The full list was thinned out, with hits kept by preference.

SMILES	Vaccinia mCherry	VACV Venus inh	Shiga inhibitor	Marburg entry inh	Lassa entry inh	CHX counter
COc1cc(NC2c3ccccc3C(=O)N2c2cc(C)ccn2)cc(OC)c1OC (centres undefined)	-13%	13%	58*	.	.	23*
O=C(NCC1COc2ccccc2O1)c1ccc(Br)s1 (centres undefined)	-12%	-14%	108*	12%[46.1 µM]	-26%[46.1 µM]	23*
Cc1ccc(N/N=C(\C#N)C(N)=S)c(C)c1	-2%	-6%	41	-1%[46.1 µM]	10%	13*
CCOC(=O)C1(Cc2ccc(OC)cc2)CCN(C(=O)c2ccoc2C)CC1	.	.	21	.	.	11*
Cc1ccc(/C=C/C(=O)Nc2nnc(C)s2)o1	-5%	5%	61*	25%	19%	8
Cn1cccc1/C=N/N1CCN(Cc2ccccc2)CC1	.	.	-1	.	.	15
Cc1ccc2c(c1)C(c1ccccc1)N(C(=O)Cc1ccc(F)cc1)CC(=O)N2 (centres undefined)	-18%	-11%	.	9%[46.1 µM]	?	.
CC1=CC[C@@H](C)O[C@@]2(C1)C(=O)Nc1ccccc12	.	.	.	-9%[14.2 µM]	.	.
COCCN(CCOC)S(=O)(=O)c1ccc(C(=O)Nc2nc(C)c(C(C)=O)s2)cc1	.	.	-6	27%	27%	1
CCOC(=O)C1=C(N)Oc2cc(O)ccc2C1c1ccc([N+](=O)[O-])cc1 (centres undefined)	-11%	-12%	-13	?	?	-4
O=C(CSc1ccc(-c2ccncc2)nn1)c1ccc(Cl)cc1	-4%	-10%	-10	7%[46.1 µM]	-3%[46.1 µM]	-1
Clc1ccc(OCc2nc3ccccc3[nH]2)cc1	-9%	-8%	56*	?	?	32*
COc1ccc(CN2C(=O)CS/C2=N/N=C/c2ccccc2)cc1	.	.	-8	.	.	-3
Cc1ccc(NC(=S)C2=C(O)c3sccc3N(C)S2(=O)=O)cc1	-9%	-2%	31	-6%[46.1 µM]	-24%	19*
NC(=O)c1ccc(NC(=O)C2CCCO2)cc1 (centres undefined)	-12%	-7%	-11	2%[46.1 µM]	-9%	-4
O=C(CCCN1CCC(O)(c2cccc(C(F)(F)F)c2)CC1)c1ccc(F)cc1	i	-7%	.	11µM*	?	.
COc1ccc(Cl)cc1NC(=O)C1CC(c2c(F)cccc2Cl)=NO1 (centres undefined)	.	.	2	.	.	1
CC(CNCCCn1ccc(NC(=O)OCc2ccccc2)nc1=O)c1ccccc1 (centres undefined)	i	-23%	.	.	.	.
CCN1CCN(c2ccc(S(=O)(=O)N3CCCCC3)cc2NC(=O)/C=C/c2ccc(Cl)cc2)CC1	?	?	.	?	18µM*	.
NS(=O)(=O)c1ccc(N2N=C(c3ccc(Br)cc3)CC2c2ccc(F)cc2)cc1 (centres undefined)	16µM*	11µM*	-2	10µM*	7.9µM*	-3
Cc1cc2cc(CNC(=O)c3cccs3)ccc2n1C	.	.	56*	22%	0%	38*
CCOc1cc(/C=C(\C#N)C(=O)Nc2cccc(C(=O)O)c2)cc(Br)c1OC(=O)c1ccc(OC)cc1	-12%	-5%	31*	5%[46.1 µM]	?	11
Cn1c(-c2ccc(F)cc2)cnc1NCc1ccccc1F	.	.	19	.	.	17*
Cc1ccc2[nH]c3c(c2c1)CCC3=O	i	-10%	16	1%	-14%	10
CCOc1ccc(NS(=O)(=O)c2cccc(C(=O)NCC3(N(C)C)CCCCC3)c2)cc1	i	-21%	.	11µM*	?	.
SMILES	Vaccinia mCherry	VACV Venus inh	Shiga inhibitor	Marburg entry inh	Lassa entry inh	CHX counter
O=c1c(Br)c(NCc2ccccc2)cnn1-c1ccc(F)cc1	i	-10%	40*	?	?	26*
COc1cc(CN2CCCC(C(=O)c3sccc3C)C2)cc(OC)c1O (centres undefined)	?	-10%	-15	.	.	0
Cc1cc(C)nc(NC(=O)c2ccc(Br)cc2)n1	-10%	-3%	-3	3%[46.1 µM]	24%[46.1 µM]	1
COC(=O)/C(=N/Nc1cccc(C)c1)N1CCCc2ccccc21	i	0%	43	21%	1%	19*
CCn1c(C)cc(O)c(C(=O)Nc2cccc(Cl)c2)c1=O	.	.	6	.	.	-7
C/C(=N\Nc1nc(-c2ccccc2)cs1)c1cccs1	i	-9%	118*	?	?	75*
COc1ccc(-n2c(-c3ccc(Br)cc3)c[n+]3c2CCc2ccccc2-3)cc1	.	.	1	12µM*	?	14*
Cc1ccc(Cn2ccnc2SCC(=O)Nc2ccc3c(c2)OCO3)cc1	-9%	-12%	.	.	15%[46.1 µM]	.
O=C(/C=C/c1ccccc1Cl)N1CCOCC1	.	.	2	.	.	19*
Cc1ccc(NC(=O)N2CCN(Cc3nc4ccc(C)cc4o3)CC2)cc1	-18%	-19%	.	.	-5%[46.1 µM]	.
CN(N=O)c1ccc(O)c(O)c1	.	.	.	18µM*	?	.
O=C(CN1CCN(C(=O)c2ccco2)CC1)Nc1ccc(F)cc1F	-18%	-12%	36*	?	?	24*
C=CS(=O)(=O)c1ccc(Oc2ccc(S(=O)(=O)C=C)cc2)cc1	7.1µM*	10µM*	20	?	6.5µM*	-1
CCOc1ccc(Nc2ccc([N+](=O)[O-])c3nonc23)cc1	.	.	56*	.	.	33*
Cc1ccccc1NS(=O)(=O)c1ccc(NC(=O)c2nc3ncccn3n2)cc1	-2%	-21%	2	13%	?	-3
CCN(C(=O)c1cc2c(=O)n(CC)c3ccccc3c2s1)c1cccc(C(F)(F)F)c1	-14%	-2%	.	4%[46.1 µM]	-9%[46.1 µM]	.
CCCCOC(=O)c1ccc(NC(=O)c2cc(-c3cccs3)on2)cc1	i	-14%	.	-1%[46.1 µM]	0%[46.1 µM]	.
CN(C)CCNc1ncnc2c1sc1nc(N3CCCC3)c3c(c12)CC(C)(C)OC3	-24%[7.34 µM]	-18%[7.34 µM]	-10	7.9µM*	?	0
CCOC(=O)CSc1nc2cc3c(cc2c(=O)n1CCCCCC(=O)NCc1ccc2c(c1)OCO2)OCO3	-27%	-28%	.	.	2%[46.1 µM]	.
O=S1(=O)N=C(N/N=C/c2ccccn2)c2ccccc21	-19%	-12%	-14	-2%	?	-1
Brc1cccc(-c2n[nH]c(-c3ccccc3)n2)c1	?	?	146*	-24%	-7%	64*
COc1ccccc1N1CC(C)(C)C(=O)N(C(=O)c2c(F)cccc2Cl)C1=S	-10%	18%	4	?	-23%[46.1 µM]	-1
O=[N+]([O-])c1cc(Cl)ccc1NCCNc1ncc(C(F)(F)F)cc1Cl	i	-11%	-9	-2%	7%	3
COCc1c(C(=O)NC2CCCCCC2)oc2ccccc12	-12%	-13%	62*	-2%[46.1 µM]	0%[46.1 µM]	22*
COc1cc(/C=C/C(C)=NNc2ccccc2)ccc1O	3.5µM*	-21%	.	?	-27%[46.1 µM]	.
COc1ccc(/C(N)=N/OC(=O)CCCN2C(=O)c3ccccc3C2=O)cc1OC	0%	1%	17	-11%[46.1 µM]	7%	-3
O=C(CSCC(=O)N1CCCc2ccccc21)Nc1nc(-c2ccccc2)cs1	?	-25%	33	-30%	?	18*
COCCNC(=O)CSc1nc2ccccc2nc1Cc1ccc(C)cc1	-6%	-1%	.	.	5%[46.1 µM]	.
Cc1ccccc1OC[C@H](O)Cn1c(N2CCN(c3ccccc3)CC2)nc2c1c(=O)[nH]c(=O)n2C	.	.	.	-20%	.	.

Assay outcomes (PubChem BioAssay)
